Screening results deposited in PubChem by Broad Institute.
The list is not random: actives were taken first. Their share in the collection is about 1.1%.
NSD2 HMT inh: NSD2 histone methyltransferase inhibitors, primary screen, biochemical, AlphaScreen, single concentration, set 2 | inhibition, % at 12.5 µM | 310,000 tested, 0.54% active | NSD2 peptide methylation, 120 min | Histone-lysine N-methyltransferase NSD2 (Homo sapiens), O96028; in the data active means inhibition above about 50%
Glyco luc inh: increase of ERlucT glycosylation luciferase signal, primary screen, N-linked glycosylation inhibitor project, D54 ERlucT cells, luminescence, set 2; D54 ERlucT glycosylation luciferase reporter, 24 h; percent of 100 nM tunicamycin response; reporter increase, % at 12.5 µM; 360,000 tested, 0.23% active; AID 588692, 2011;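 active means mean luciferase reporter signal, scaled so untreated is 0 and the glycosylation-blocking control 100, at or above a set limit in every replicate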;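 further: luciferase carries N-glycosylation sites so blocking glycosylation raises the light; 0% = median of neutral control wells and 100% = median of 100 nM tunicamycin wells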
HDAC3 inh: HDAC3 deacetylase inhibitors, primary screen, biochemical, fluorescence, cell-free homogeneous. Histone deacetylase 3 (Homo sapiens), O15379. recombinant HDAC3, fluorogenic peptide/trypsin coupled. inhibition, % at 8.3 µM. 320,000 tested, 0.15% active; in the data active means inhibition above about 26%, passing the limit was not always enough
Keap1 Nrf2 FP: Keap1-Nrf2 protein-protein interaction inhibitors, primary screen, biochemical, fluorescence polarization, single point; Keap1 Kelch-Nrf2 peptide fluorescence polarization, 1536-well; inhibition, % at 9.4 µM; 340,000 tested, 0.15% active; in the data active means inhibition above about 12%;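 further: human Keap1 Kelch domain with fluorescein labeled Nrf2 9mer peptide probe; 0% = neutral control wells and 100% = peptide positive control; higher means more block of Keap1 binding to Nrf2 peptide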
LANA DNA inh: inhibitors of KSHV C-LANA binding to DNA, primary screen, biochemical, fluorescence polarization, FAM-LBS DNA, MBP-C-LANA, single point; inhibition, % at 9 µM; AID 504423, 2011; 340,000 tested, 0.078% active; Kaposi's sarcoma herpesvirus LANA C-terminal domain (residues 932-1162) DNA binding;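 active means highest replicate inhibition at or above 60% at 9 µM, even if other replicates fall short; inactive means all replicates below 60% inhibition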;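 further: 0% = neutral control wells and 100% = 4 µM acridine orange control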
CASP6 VEID inh: human caspase-6 inhibitors, primary screen, biochemical, VEID-R110 fluorescence, single point, set 2 | AID 686996, 2013 | P55212 | purified caspase-6, Z-VEID-R110 cleavage fluorescence | 350,000 tested, 0.53% active | inhibition, % at 12.5 µM;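 active means mean inhibition across replicates at least about 35%, with every replicate also reaching that limit, limit read from the data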;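 further: 0% = median of neutral control wells and 100% = no fluorescence left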
Target sequence (P55212 24-179 limits assumed): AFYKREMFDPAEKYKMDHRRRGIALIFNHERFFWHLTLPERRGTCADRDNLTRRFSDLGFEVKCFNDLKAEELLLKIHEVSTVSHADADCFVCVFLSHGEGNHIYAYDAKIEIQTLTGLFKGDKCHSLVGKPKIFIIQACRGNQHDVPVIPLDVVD
Target sequence (P55212 194-293 limits assumed): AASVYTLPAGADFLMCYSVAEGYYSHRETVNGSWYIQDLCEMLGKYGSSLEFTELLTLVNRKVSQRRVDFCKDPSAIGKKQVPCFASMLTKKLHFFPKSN
Alpha artifact: AlphaScreen signal interference with preloaded methylated product, dose response, artefact control for NSD2 inhibitor project, biochemical, cherry-picked samples; shares compounds with NSD2 HMT inh; AlphaScreen artifact counterscreen, preloaded methylated H4 peptide; AC35, µM (titrated, usually from 10 µM), inactives show top-dose activity change, negative = signal loss; 1,500 tested, 9.4% active; call rule not given here
* marks the source's active call; other numbers are inactive results; ? = inconclusive; / = no result given.

SMILES	NSD2 HMT inh	Glyco luc inh	HDAC3 inh	Keap1 Nrf2 FP	LANA DNA inh	CASP6 VEID inh	Alpha artifact
CC(C)NC(=O)N(C)C[C@H]1Oc2cc(C#Cc3ccccn3)ccc2S(=O)(=O)N([C@H](C)CO)C[C@H]1C	/	/	/	/	/	3.3	/
CCOc1ccccc1CNCc1ccc(C(=O)O)cc1	-2.3	1.5	6.2	-1.7	-0.1	-1.6	/
CCCCN1CC(=O)N2Cc3[nH]c4ccccc4c3C[C@H]2C1=O	30.1	3.2	-5.3	-6.3	-2.3	5.0	/
CNCCC1Sc2ccccc2Oc2ccccc21 (stereo unspecified)	100.4*	-1.5	-7.3	-4.8	0.4	-6.4	3.5%
O=C(CN1C(=O)/C(=C/c2ccco2)SC1=S)Nc1ccc(O)c(C(=O)O)c1	116.2*	0.5	?	0.7	101.2*	0.2	-12.7%
COc1cc(/C=C2\C(=O)NN(c3ccccc3)C2=O)cc([N+](=O)[O-])c1O	34.1	2.1	11.7	0.0	14.8	27.1	/
CC(=O)Nc1ccc(NC(=O)CSc2nc3ccccc3c(=O)n2CCCN2CCOCC2)cc1	-1.3	0.9	3.8	-4.9	1.1	0.9	/
COC1=C(Nc2ccc(OC)cc2)C(=O)c2ccccc2C1=O	65.6*	-2.9	2.5	-1.9	1.5	/	5.5µM*
CCOC(=O)C1=C(COC(=O)c2ccc([N+](=O)[O-])s2)NC(=O)NC1C (stereo unspecified)	103.6*	6.5	-5.1	-0.4	0.4	89.4*	0.2%
Nc1c(C(=O)OCC2CCCO2)c2nc3ccccc3nc2n1C1CCCCC1 (stereo unspecified)	75.9*	7.3	-8.7	-1.5	-0.4	9.9	-7.0%
O=C(CN1CCN(S(=O)(=O)c2ccc(Br)cc2)CC1)c1ccc(O)c(O)c1	79.7*	-1.7	2.0	-0.8	4.5	54.8*	-13.3%
Nc1ccc2c(c1)C(=O)C(=O)c1ccccc1-2	112.5*	-18.7	-1.6	-2.2	0.2	/	-8.1%
CCS(=O)(=O)N1CC2(CN(C(=O)CN3CCOCC3)[C@H](CO)c3c2c2ccc(OC)cc2n3C)C1	/	/	/	/	/	-1.0	/
COc1ccc(C(C)NC(=O)c2ccc(Cl)cc2)cc1OC (stereo unspecified)	-1.6	-0.1	3.4	-5.3	0.6	/	/
CCOc1cc(/C=C2\C(=O)NN(c3ccccc3)C2=O)cc([N+](=O)[O-])c1O	110.9*	0.1	9.1	-2.5	10.7	37.0*	-9.5%
COc1ccccc1N(O)C1CC(=O)N(c2ccc(Br)cc2)C1=O (stereo unspecified)	/	0.9	-2.6	-5.4	1.9	/	/
O=[N+]([O-])c1ccc(Sc2cccc[n+]2[O-])c2nonc12	129.1*	-23.5	/	19.6*	19.1	61.6*	7.84µM*
CC(=O)c1ccc(NC(=O)CC2Nc3cccc4cccc(c34)NC2=O)cc1 (stereo unspecified)	78.2*	4.8	2.3	0.3	-1.8	8.8	-4.9%
CO[C@@H]1CN(C)C(=O)c2ccc(NS(=O)(=O)c3cccc(F)c3)cc2OC[C@@H](C)N(C(=O)Cc2cccnc2)C[C@@H]1C	/	/	/	/	/	0.6	/
CN1[C@H](C(=O)NC2CCCC2)[C@@H](CO)[C@@H]2Cn3c(ccc(-c4cccc(F)c4)c3=O)[C@@H]21	/	/	/	/	/	-0.9	/
Cc1ccccc1CS(=O)(=O)CC(O)CN1CCCC1=O (stereo unspecified)	128.7*	-0.7	-0.5	-2.9	-1.9	-0.9	-2.7%
Cc1noc(C)c1S(=O)(=O)Nc1ccc2c(c1)C(=O)N([C@@H](C)CO)C[C@H](C)[C@@H](CN(C)Cc1ccncc1)OCCCC[C@@H](C)O2	/	/	/	/	/	0.5	/
Nc1c(Cl)ncnc1NCCO	5.2	-0.2	-0.5	7.8	0.3	0.1	/
